PubChem BioAssay (NCATS)
Results filed as inconclusive are left out. The source made the active and inactive calls. Calls follow the shape of the dose curve; as a rule, active = well fitted inhibition curve with a large enough effect; inconclusive = small, poorly fitted or top-dose-only effect; inactive = flat fitted curve, though single readings scatter.

What follows are compounds tested on NIH3T3 (assay: qHTS assay to identify novel small-molecules to repurpose for Merkel cell carcinoma treatment (AID 1296009; also: nearly all actives have a fitted effect of over 60% in size)). Details: MCC and control cell lines, CellTiter-Glo viability, 72 h; at 44.8 µM (top of the series) unless noted.
Procedure, shortened: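 Cell viability, measured as CellTiter-Glo luminescence, was normalized between DMSO and no-cell wells. The cells had been exposed to 8- or 11-point compound dilutions for 72 hr at 37 degree celsius.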
`C/C=C(\C)C(=O)OC1C(C)OC(OC2C(C)OC(OC3CCC4(C)C(=CCC5C4CCC4(C)C(C(C)OC6OC(COC7OC(CO)C(O)C(O)C7O)C(O)C(O)C6O)CCC54O)C3)CC2OC)C(O)C1OC` (centres undefined) was tested, and the outcome was “inactive [at 9.27 µM]”.
With `Oc1ccc2c3c1O[C@H]1[C@H](N(CCCl)CCCl)CC[C@@]4(O)[C@@H](C2)N(CC2CC2)CC[C@]314` the outcome was “inactive [at 9.27 µM]”.
In the case of `COC(=O)N1CCN(C(=O)Cc2ccc(Cl)c(Cl)c2)[C@@H](CN2CCCC2)C1`, the outcome is reported as “inactive”.
For `COc1cc(C(=O)O[C@H]2[C@@H]3C=CO[C@@H](O[C@@H]4O[C@H](CO)[C@@H](O)[C@H](O)[C@H]4O)[C@@H]3[C@@]3(CO)O[C@@H]23)ccc1O`, the outcome was “inactive [at 17.4 µM]”.
`COC1CC(O[C@H]2CC[C@]3(C=O)C4CC[C@]5(C)[C@@H](C6=CC(=O)OC6)CC[C@]5(O)[C@@H]4CC[C@]3(O)C2)OC(C)C1O[C@@H]1O[C@H](CO)[C@@H](O)[C@H](O)[C@H]1O` (some centres undefined) was tested, and the outcome was “inactive [at 17.4 µM]”.
For `CC(C)C1(OO)C=C2C(=O)CC3C(C)(C(=O)O)CCCC3(C)C2CC1` (centres undefined), the outcome was “inactive”.
With `C[C@]12CC[C@@H](O)C[C@H]1CC[C@@H]1[C@@H]2CC[C@]2(C)C(=O)CC[C@@H]12` the outcome was “inactive”.
With `C[C@@](O)(COc1ccc(C#N)cc1)C(=O)Nc1ccc(C#N)c(C(F)(F)F)c1` the outcome was “inactive”.
In the case of `CC12CCC3C(CCC4(O)CC(O)CCC34C=O)C1(O)CCC2C1=CC(=O)OC1` (centres undefined), the outcome is reported as “inactive”.
`C[C@H]1O[C@@H](O[C@H]2C[C@@H](O)[C@]3(CO)C4C(CC[C@]3(O)C2)[C@@]2(O)CC[C@H](C3=CC(=O)OC3)[C@@]2(C)C[C@H]4O)[C@@H](O)[C@@H](O)[C@H]1O` (some centres undefined) was tested, and the outcome was “inactive [at 17.4 µM]”.
`COC1C(O)C(OC2CCC3(C=O)C(CCC4C3CCC3(C)C(C5=CC(=O)OC5)CCC43O)C2)OC(C)C1OC1OC(CO)C(O)C(O)C1O` (centres undefined) was tested, and the outcome was “inactive [at 17.4 µM]”.
In the case of `CC(=O)O[C@H]1C[C@@H](OC(C)=O)C(C)(C)C2C[C@@H](O)[C@]3(C)C(CC[C@@]4(C)[C@H](C5=CC(=O)OC5O)C[C@H]5O[C@]543)[C@]21C` (some centres undefined), the outcome is reported as “inactive [at 17.4 µM]”.
With `COC1CC(OC2CCC3(C=O)C(CCC4C3CCC3(C)C(C5=CC(=O)OC5)CCC43O)C2)OC(C)C1OC1OC(CO)C(O)C(O)C1O` (centres undefined) the outcome was “inactive [at 17.4 µM]”.
With `CN1[C@@H]2CC[C@H]1CC(OC(=O)C1C=Nc3ccccc31)C2` (some centres undefined) the outcome was “inactive”.
For `COC1=CC(=O)O[C@@H](/C=C/c2ccccc2)C1`, the outcome was “inactive”.
With `CC(C)(O)[C@H]1O[C@H]2CC[C@@]3(C)[C@@](O)(CC[C@H]4Cc5c([nH]c6ccccc56)[C@@]43C)C2=CC1=O` the outcome was “inactive [at 17.4 µM]”.
`CC(=O)OC12C(O)C(C)C3(O)C4C=C(C)C(=O)C4CC(CO)=CC3C1C2(C)C` (centres undefined) was tested, and the outcome was “inactive [at 17.4 µM]”.
`CCN1C[C@]2(OC(=O)c3ccccc3NC(C)=O)CC[C@H](OC)[C@@]34[C@@H]2C[C@@H]([C@@H]13)[C@@]1(O)C[C@H](OC)[C@H]2C[C@@H]4[C@]1(O)[C@H]2OC` was tested, and the outcome was “inactive”.
In the case of `CC1=CC2/C=C(\C)CCC(O)C3OC(C)(C)OC3CC(=O)OC23C(=O)NC(CC(C)C)C3C1C` (centres undefined), the outcome is reported as “inactive [at 17.4 µM]”.
